Consider 40 molecules from PubChem BioAssay (NCI).

This is part of a sample that, as a whole, favours compounds with a hit. Of some 83,000 tested, about 20% had one in any assay.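 Values shown are percent growth following 48 h exposure of cells in 96-well plates to a single concentration of compound; below 10 was considered active.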 Values without a mark were called inactive. Calls of active or inactive are those of the source.

The test system of this test is PC-3 prostate. As to the kind of experiment: NCI-60 one-dose screen, 48 h (100 = growth as untreated, 0 = no growth, -100 = all killed). Conditions: 10 µM unless noted. As for the experimental part:
Growth inhibition of the PC-3 human tumor cell line is measured as a screen for anti-cancer activity. Cells are grown in 96 well plates and exposed to the test compound for 48 hours. Compounds are tested at a single concentration, which is 10^-5 M for most compounds. The reported endpoint is percent growth (GI% or GIPRCNT), where numbers from 0 - 100% represent growth inhibition, and numbers from -100% - 0 represent cell death. For example, a value of 40 represents 60% growth inhibition. A value of 0 means no net growth occurred over the course of the experiment. A value of -40 indicates 40% of cells at the beginning of the experiment died by the end of the experiment. A value of -100 means all cells are dead at the end of the experiment.
NCI-60 Human Tumor Cell Lines Screen was performed using the standard one-dose NCI protocol, which is described in more detail at https://dtp.cancer.gov/discovery_development/nci-60/default.htm.
Compounds with GIPRCNT values below 10 were considered active. Activity score was based on GIPRCNT using the following formula: […]
Score is 0 for GIPRCNT values of 100 or above, 50 for GIPRCNT values of 0, and 100 for GIPRCNT values of -100.
Regarding `Cc1ccc(-c2ccc(Nc3ccccc3)nn2)cc1S(N)(=O)=O`, the growth was 93.8%.
Take `CC(=O)n1c(/C(C#N)=C/c2ccc(N(C)C)cc2)cc2ccccc21`: the growth is 39.4%.
In the case of `COC(=O)[C@]12CC[C@@H](C)[C@H](C)[C@@H]1C1=CC(=O)[C@@H]3[C@@]4(C)C[C@@H](O)[C@H](O)[C@@]5(C)COC(=C45)C[C@@]3(C)[C@]1(C)CC2` it was 49.2%.
The same measure for `CN(C)c1ccc(-c2ccc(-c3ccc(C(=N)N)c(F)c3)s2)cc1`: -90.4% (active); for `COc1ccc(-c2nc3c(c(C)nn3-c3ccc(F)cc3)c(=O)[nH]2)cc1`: 78.1%; for `C=C1C(=O)O[C@H]2[C@H]1CC/C(COC(=O)NCCc1c[nH]c3ccccc13)=C\CC[C@@]1(C)O[C@@H]21`: 35.1%.
In the case of `Cc1ccc(-c2nn(Cc3cn(-c4cc(C)nc5ccccc45)nn3)c3ncnc(N)c23)cc1` it was 49%; in that of `COc1cccc(-c2nn(-c3ccccc3)cc2-c2ccnc(NCCCN)c2)c1`, 47.7%.
For the molecule `Cn1cc(-c2csc(-c3cn(C(=O)OC(C)(C)C)c4ccc(Br)cc34)n2)c2cccnc21`, the growth is 87.5%.
As for `CC1(C)C(=O)/C(=C\c2ccccn2)C[C@]2(C)[C@H]3CC[C@@H]4[C@@H](C(=O)/C=C/c5ccccn5)CC[C@@]4(C)[C@]3(C)CC[C@@H]12`, the growth is 9.61% (active).
The same measure for `Cn1cc(-c2csc(-c3cn(CCN)c4ccccc34)n2)c2cccnc21`: 46.7%; for `NC1=NN=C2N(N)C(=O)c3cnn(-c4ccccc4)c3N2c2nc(-c3ccccc3)cc(-c3ccccc3)c21`: 90.5%; for `Cc1cccc(C)c1NC(=O)CSC(=S)N1CCCCC1`: 97.6%.
In the case of `Cn1cnc2c1c(=O)n(CCC(=O)Nc1ccc(F)cc1)c(=O)n2C` it was 91.1%.
In the case of `COc1ccc(-c2nc3ncccn3c2-c2nc3ccc(Br)cc3[nH]2)cc1` it was 65.5%; in that of `CCN1CCN(C(=O)[C@@]2(C)CC[C@]3(C)CC[C@]4(C)C(=CC(=O)[C@@H]5[C@@]6(C)CC[C@H](OCCC#N)C(C)(C)[C@@H]6CC[C@]54C)[C@@H]3C2)CC1`, 72.1%; in that of `O=c1[nH]c(=S)[nH]c2nc[nH]c12`, 96.9%.
Regarding `COc1ccc2c(c1)c(-c1nc(-c3c[nH]c4ncccc34)cs1)cn2CCCN1CCCCC1`, the growth is 28.5%.
As for `Cc1cc(Cl)nc(N(CCNc2ccnc3cc(Cl)ccc23)Cc2ccco2)n1`, the growth was 34.1%.
Regarding `c1ccc2c(-c3nc(-c4c[nH]c5ncccc45)cs3)c[nH]c2c1`, the growth was 84.2%.
The same measure for `C=C(C)[C@@H]1CC[C@]2(C=NCCCNCCCCNCCCN)CC[C@]3(C)[C@H](CC[C@@H]4[C@@]5(C)CCCNC(C)(C)[C@@H]5CC[C@]43C)[C@@H]12`: 85.9%; for `COc1ccc2nc(-c3c(-c4ccccc4)nc4ncccn34)[nH]c2c1`: 97.3%.
In the case of `CCCC(=O)N1CCCCC1CC` (stereo not given) it was 92.5%.
In the case of `N#CC1c2ccccc2-c2ccccc2N1C(=O)c1ccccc1` (stereo not given) it was 26.6%; in that of `COc1ccccc1CNc1nc(N)nc2[nH]c3ccc(O)cc3c12`, 65.5%; in that of `OCCNc1nc(Nc2ccc(Cl)c(Cl)c2)nc2ccccc12`, 18.8%.
Turning to `COc1cc(-c2c(C#N)c(-c3cccs3)nc3c2c(-c2ccccc2)nn3-c2ccccc2)ccc1O`, the growth was 66%.
The same measure for `COc1ccc2c(c1)c(-c1nc(-c3cn(C)c4ncccc34)cs1)cn2CCCN1CCCCC1`: 51.1%; for `COC(=O)[C@]12CC[C@@H](C)[C@H](C)[C@@H]1C1=CC(=O)[C@@H]3[C@@]4(C)C[C@@H](OC(C)=O)[C@H](OC(C)=O)[C@@](C)(COC(C)=O)[C@@H]4C(=O)C[C@@]3(C)[C@]1(C)CC2`: 2.41% (active); for `O=C(/C=C\c1ccc2c(c1)OCO2)/C=C/c1ccc2c(c1)OCO2`: 91.1%.
The same measure for `CC(=O)O[C@H]1CC[C@]2(C)[C@H]3CC=C4[C@@H]5[C@H](C)[C@@H](C)CC[C@]5(C(=O)NCCNCCNCCN)CC[C@@]4(C)[C@]3(C)CC[C@H]2C1(C)C`: 57.7%; for `CCCCn1c(-c2ccc(O)cc2)cn2c3c(=O)[nH]c(=O)n(C)c3nc12`: 68.9%; for `O=C1C(=O)N(CCCCn2cc(-c3ccccc3)nn2)c2ccccc21`: 94.3%.
Consider `CC(=O)OC(C)COc1ccc(-c2ccccc2)cc1` (stereo not given), for which the growth was 86.1%.
The same measure for `CC1(C)[C@@H](O)CC[C@]2(C)[C@H]3CC[C@@H]4[C@H]5[C@H](C(=O)/C=C/c6ccc(C(F)(F)F)cc6)CC[C@]5(CO)CC[C@@]4(C)[C@]3(C)CC[C@@H]12`: 43.9%; for `C[N+](C)(CCCCCC[N+](C)(C)C1c2ccccc2-c2ccccc21)C1c2ccccc2-c2ccccc21`: 98.2%.
The same measure for `Nc1nc2c(c(=O)[nH]1)C(c1ccc3c(c1)OCO3)C=C(C(=O)O)N2` (stereo not given): 113%; for `CN(C)c1ccc(C(=O)c2ccc(N(C)C)c(N)c2)cc1N`: 49.3%; for `Oc1ccc(Nc2ccccc2)cc1`: 65.7%.
On to `COc1ccc(/C=C(\C#N)c2cc3ccccc3n2S(C)(=O)=O)cc1`, for which the growth was 80.2%.
